PubChem BioAssay (NCATS)
Values without a mark were called inactive. For some of these results: Results with a measured potency or affinity are listed apart. Active and inactive are the calls of the source. How the calls were made is not given here.

Assays:
[1] = Ebola virus entry assay, green fluorescence channel
[2] = Ebola virus entry assay, blue channel fluorescence
[3] = Ebola virus entry assay, ratio channel
[4] = Ebola virus entry assay, green channel fluorescence
[5] = Ebola virus entry assay, reporter ratio channel; Channel type: primary
Wherever efficacy is given: 0% is about no effect.

SMILES	efficacy [1] [%]	AC50 [2]	AC50 [3]	outcome [4]	AC50 [5]	outcome [3]	outcome [2]	outcome [5]
CC(C)NCC(O)c1ccc2ccccc2c1 (stereo not given)	20.8	31.6 µM (active)	25.1 µM (active)	inactive	25.1 µM (active)			
CCCCc1cc2ccccc2c(OCCN(C)C)n1	-77.9	8.91 µM (active)	7.08 µM (active)	inactive	7.08 µM (active)			
CCN(CC)CCOc1ccc2c(c1)C(=O)c1cc(OCCN(CC)CC)ccc1-2	9	1.41 µM (active)	1.41 µM (active)	inactive	1.41 µM (active)			
CC(C)(C)C(=O)OCOC(=O)[C@@H]1N2C(=O)[C@@H](NC(=O)[C@H](N)c3ccccc3)[C@H]2SC1(C)C	35	12.6 µM (active)	20 µM (active)	inactive	20 µM (active)			
CC[C@H]1CN2CCc3cc(OC)c(OC)cc3[C@@H]2C[C@@H]1C[C@H]1NCCc2cc(OC)c(OC)cc21	58.8	17.8 µM (active)	17.8 µM (active)	inactive	17.8 µM (active)			
O=c1oc2c(O)c(O)cc3c(=O)oc4c(O)c(O)cc1c4c23	33.8	11.2 µM (active)	11.2 µM (active)	inactive	11.2 µM (active)			
CC(C)(C)C(=O)C(Oc1ccc(Cl)cc1)n1ccnc1 (stereo not given)	12.3	39.8 µM (active)		inactive	39.8 µM (active)	inactive		
Cc1ccc(C(=O)Nc2ccc(S(=O)(=O)O)c3cc(S(=O)(=O)O)cc(S(=O)(=O)O)c23)cc1NC(=O)c1cccc(NC(=O)Nc2cccc(C(=O)Nc3cc(C(=O)Nc4ccc(S(=O)(=O)O)c5cc(S(=O)(=O)O)cc(S(=O)(=O)O)c45)ccc3C)c2)c1	21.5	39.8 µM (active)	20 µM (active)	inactive	20 µM (active)			
CO/N=C(/C(=O)N[C@@H]1C(=O)N2C(C(=O)O)=C(Cn3nnc(C)n3)CS[C@H]12)c1csc(N)n1	14.5			inactive		inactive	inactive	inactive
NC1(c2ccccc2)CCCCC1	44.3	35.5 µM (active)	31.6 µM (active)	inactive	31.6 µM (active)			
Nc1ccc(Cl)cc1C(=O)c1ccccc1F	-39	31.6 µM (active)		inactive	31.6 µM (active)	inactive		
CN(C)CCN(Cc1cccs1)c1ccccn1	21.2	31.6 µM (active)	17.8 µM (active)	inactive	17.8 µM (active)			
CC(C)(C)CC(C)(C)c1ccc(O)c(Cc2ccc(Cl)cc2Cl)c1	12.2	22.4 µM (active)	14.1 µM (active)	inactive	14.1 µM (active)			
O=S1(=O)c2cccc3cccc(c23)N1CCCN1CCN(c2ccc(F)cc2)CC1	-13.1	25.1 µM (active)	25.1 µM (active)	inactive	25.1 µM (active)			
C=C[C@@]1(C)CC(=O)[C@]2(O)[C@@]3(C)[C@@H](O)CCC(C)(C)[C@@H]3[C@H](O)[C@H](OC(C)=O)[C@@]2(C)O1	10.9	10 µM (active)		inactive		inactive		inactive
CC[C@]1(O)CC[C@H]2[C@@H]3CCC4=CCCC[C@@H]4[C@H]3CC[C@@]21C	22.6	17.8 µM (active)	15.8 µM (active)	inactive	15.8 µM (active)			
O=C1NCN(c2ccccc2)C12CCN(CCCOc1ccc(F)cc1)CC2	-43.3	3.16 µM (active)	3.16 µM (active)	inactive	3.16 µM (active)			
COc1cc([C@H]2Oc3cc([C@H]4Oc5cc(O)cc(O)c5C(=O)[C@@H]4O)ccc3O[C@@H]2CO)ccc1O	13.5	39.8 µM (active)		inactive	44.7 µM (active)	inactive		
CC(C)(C)OC(=O)c1ncn2c1[C@@H]1CCCN1C(=O)c1c(Br)cccc1-2	19.6			inactive		inactive	inactive	inactive
CC1(c2ccccc2)OC(C(=O)O)=CC1=O (stereo not given)	-18.5			inactive		inactive	inactive	inactive
Cn1cnc2c1c(=O)[nH]c(=O)n2C	-13.7			inactive		inactive	inactive	inactive
CCC(C)(C)c1ccc(CC(C)CN2C[C@@H](C)O[C@@H](C)C2)cc1 (stereo not given in full)	-29.5	39.8 µM (active)		inactive	39.8 µM (active)	inactive		
COC(=O)[C@H]1[C@H]2C[C@@H]3c4[nH]c5cc(OC)ccc5c4CCN3C[C@H]2C[C@@H](OC(=O)/C=C/c2ccc(O)c(OC)c2)[C@@H]1OC	-80.1	3.55 µM (active)	3.16 µM (active)	inactive	3.16 µM (active)			
CCCC(C)C1(CC)C(=O)N=C(S)NC1=O (stereo not given)	15.1			inactive		inactive	inactive	inactive

SMILES	efficacy [1] [%]	AC50 [2]	AC50 [3]	outcome [4]	AC50 [5]	outcome [3]	outcome [2]	outcome [5]
CN(Cc1ccc(C(C)(C)C)cc1)Cc1cccc2ccccc12	-29.5	35.5 µM (active)		inactive	39.8 µM (active)	inactive		
CC(C)NCC(O)COc1ccc(COCCOC(C)C)cc1 (stereo not given)	22.5	15.8 µM (active)	12.6 µM (active)	inactive	12.6 µM (active)			
C/C=C(/C(=C/C)c1ccc(O)cc1)c1ccc(O)cc1	-16.1	28.2 µM (active)		inactive		inactive		inactive
C[N+]1(CC2COC(c3ccccc3)(c3ccccc3)O2)CCCCC1 (stereo not given)	25			inactive		inactive	inactive	inactive
Cc1ccc(Cl)c(OCC(O)CNC(C)(C)C)c1 (stereo not given)	-22.3	15.8 µM (active)	28.2 µM (active)	inactive	28.2 µM (active)			
Oc1ccc(Cl)cc1Cc1cc(Cl)ccc1O	31.6	3.55 µM (active)	11.2 µM (active)	inactive	11.2 µM (active)			
Oc1c(Cl)cc(Cl)cc1Sc1cc(Cl)cc(Cl)c1O	-26.7	11.2 µM (active)	22.4 µM (active)	inactive	22.4 µM (active)			
C[C@]12CC[C@H]3[C@@H](CCC4=CC(=O)CC[C@@H]43)[C@@H]1CC[C@@H]2O	-8.66			inactive		inactive	inactive	inactive
O=C(Nc1ccc(Cl)cc1)Nc1ccc(Cl)c(Cl)c1	-28.2	15.8 µM (active)	12.6 µM (active)	inactive	12.6 µM (active)			
CC1N=C(N)OC1c1ccccc1 (stereo not given)	23.7	31.6 µM (active)		inactive	31.6 µM (active)	inactive		
C=CCOc1ccccc1OCC(O)CNC(C)C (stereo not given)	-13.2	14.1 µM (active)	14.1 µM (active)	inactive	14.1 µM (active)			
CCCCN=C(N)N=C(N)N	24.1			inactive		inactive	inactive	inactive
CCOC(=O)c1ccc(OC(=O)CCCCCN=C(N)N)cc1	-11.5			inactive		inactive	inactive	inactive
CNC(=O)NC(O)C(Cl)(Cl)Cl (stereo not given)	-36.8			inactive		inactive	inactive	inactive
Cc1c(N)cccc1C(F)(F)F	32.5			inactive		inactive	inactive	inactive
N=C(N)c1ccc2cc(OC(=O)c3ccc(N=C(N)N)cc3)ccc2c1	15			inactive		inactive	inactive	inactive
O=C(OCc1ccccc1)c1ccc(O)cc1	-29.7	22.4 µM (active)		inactive		inactive		inactive
NC(=O)C(=O)N/N=C/c1ccc([N+](=O)[O-])o1	21.5			inactive		inactive	inactive	inactive
COC(=O)C1=C(C)NC(C)=C(C(=O)O[C@@H]2CCCN(Cc3ccccc3)C2)[C@@H]1c1cccc([N+](=O)[O-])c1	39.4	39.8 µM (active)		inactive	35.5 µM (active)	inactive		
Cc1cccc(Nc2cc(Cl)nc(SCC(=O)O)n2)c1C	19.8			inactive		inactive	inactive	inactive
C[C@H]1CNCCc2ccc(Cl)cc21	45.2	20 µM (active)		inactive	39.8 µM (active)	inactive		
CN1C(=O)CN=C(c2ccccc2)c2cc(Cl)ccc21	-37.3	25.1 µM (active)		inactive	35.5 µM (active)	inactive		
CN1CCc2cc(Cl)c(O)cc2[C@H]2c3ccccc3CC[C@@H]21	24	25.1 µM (active)	17.8 µM (active)	inactive	17.8 µM (active)			
